The results in this text go back to PubChem BioAssay AID624139 (Broad Institute, 2012).

The campaign covered roughly 17,000 compounds. About 220 (1.3%) were called active.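 How the source made its calls: active means spot fluorescence over background significantly raised, with a chance value under 7% in all four replicate spots of the compound; inactive means the rest.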 The sample as a whole holds a higher share of actives than the screen did.

The target of this assay is Nuclear factor NF-kappa-B p105 subunit (Homo sapiens) (UniProt P19838). The assay can be described thus: binders of NF-kB p50 subunit, primary screen, biochemical, small molecule microarray, anti-His fluorescence (AID 624139).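 Further: probe protein is his-tagged human p50 processed subunit at 1 µg/ml.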 The settings on record: anti-His fluorescence binding.
Sequence of Nuclear factor NF-kappa-B p105 subunit (Homo sapiens) (P19838 1-433 limits assumed): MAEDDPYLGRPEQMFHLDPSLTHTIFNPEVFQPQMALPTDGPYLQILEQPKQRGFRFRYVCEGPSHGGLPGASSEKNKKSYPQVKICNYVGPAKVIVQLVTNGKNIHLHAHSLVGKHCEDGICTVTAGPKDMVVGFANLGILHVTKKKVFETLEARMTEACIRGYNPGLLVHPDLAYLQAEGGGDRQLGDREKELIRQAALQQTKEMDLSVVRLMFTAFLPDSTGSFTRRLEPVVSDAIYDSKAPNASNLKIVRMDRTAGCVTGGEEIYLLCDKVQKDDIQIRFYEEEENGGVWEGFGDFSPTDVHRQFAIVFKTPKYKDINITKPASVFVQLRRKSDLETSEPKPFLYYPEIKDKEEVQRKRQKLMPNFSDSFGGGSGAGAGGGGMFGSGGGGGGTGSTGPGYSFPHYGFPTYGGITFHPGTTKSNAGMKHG
In the case of `C[C@@H]1CN([C@H](C)CO)C(=O)c2cc(NC(=O)CCCN(C)C)ccc2O[C@H]1CN(C)Cc1ccc(C(=O)O)cc1`, the compound was called inactive.

As to `C[C@@H]1CCCCO[C@@H](CN(C)Cc2ccccc2)[C@H](C)CN([C@H](C)CO)C(=O)c2cc(NS(=O)(=O)c3cccs3)ccc2O1`, the compound was classed as inactive.

Take `C[C@@H]1CN([C@@H](C)CO)C(=O)Cc2cc(NC(=O)NC3CCCCC3)ccc2O[C@H]1CN(C)C(=O)Nc1ccc(C(F)(F)F)cc1`: the result was inactive. For the compound `Cc1nnc(SCc2ccc(C(=O)c3ccc(Cl)cc3)o2)n1-c1ccccc1`, the result was inactive. The same measure for `C[C@@H]1CCCCO[C@@H](CN(C)C(=O)Cc2ccccc2)[C@H](C)CN([C@@H](C)CO)C(=O)c2cc(NC(=O)Nc3ccc(F)cc3)ccc2O1`: “active”; for `C[C@@H]1CCCCO[C@H](CN(C)C(=O)CCC(F)(F)F)[C@@H](C)CN([C@@H](C)CO)C(=O)c2cc(NC(=O)c3ccncc3)ccc2O1`: “active”. The same measure for `C[C@@H]1CCCCO[C@@H](CN(C)C(=O)Nc2ccccc2)[C@@H](C)CN([C@@H](C)CO)C(=O)c2cc(N(C)C)ccc2O1`: “inactive”; for `Cc1noc(C)c1S(=O)(=O)Nc1ccc2c(c1)C(=O)N([C@@H](C)CO)C[C@H](C)[C@@H](CN(C)C)OCCCC[C@@H](C)O2`: “inactive”; for `C[C@H]1CN([C@@H](C)CO)C(=O)c2cc(NC(=O)C3CC3)ccc2O[C@@H]1CN(C)S(=O)(=O)c1cn(C)cn1`: “inactive”.

For the compound `C[C@@H]1CN([C@H](C)CO)C(=O)CCCn2nncc2CO[C@@H]1CN(C)C`, the compound was called inactive. Consider `C[C@H]1CCCCO[C@H](CN(C)C(=O)CCC(F)(F)F)[C@@H](C)CN([C@@H](C)CO)C(=O)c2cc(NC(=O)Cc3ccccc3)ccc2O1`, for which the compound was called inactive. For `C[C@H](CO)N1C[C@H](C)[C@@H](CN(C)C(=O)NC2CCCCC2)Oc2c(NC(=O)Nc3ccc(F)cc3)cccc2C1=O` the value was “inactive”; for `CC(C)NC(=O)Nc1ccc2c(c1)C(=O)N([C@@H](C)CO)C[C@@H](C)[C@H](CN(C)C(=O)Cc1ccccc1)OCCCC[C@H](C)O2`, “inactive”. Take `Cc1noc(C)c1NC(=O)Nc1ccc2c(c1)C(=O)N([C@H](C)CO)C[C@H](C)[C@H](CN(C)C(=O)C1CCCCC1)OCCCC[C@@H](C)O2`: the compound was classed as inactive. The same measure for `C[C@@H]1CN([C@H](C)CO)C(=O)c2cc(NC(=O)Nc3ccc4c(c3)OCO4)ccc2O[C@@H]1CN(C)C(=O)Nc1ccc(F)cc1`: “inactive”; for `COc1ccc(S(=O)(=O)N(C)C[C@@H]2Oc3ccc(NC(=O)Cc4ccccc4)cc3CC(=O)N([C@@H](C)CO)C[C@H]2C)cc1`: “inactive”. As to `C[C@@H]1CCCCO[C@H](CN(C)S(=O)(=O)c2cccs2)[C@@H](C)CN([C@@H](C)CO)C(=O)c2cc(NC(=O)Nc3ccc4c(c3)OCO4)ccc2O1`, the result was inactive. For `C[C@H](CO)N1C[C@H](C)[C@@H](CN(C)Cc2ccc3c(c2)OCO3)Oc2ccc(NC(=O)Nc3ccc(F)cc3)cc2C1=O` the value was “inactive”; for `COc1ccc(C)cc1NC(=O)NCCc1ccc(OC)c(OC)c1`, “inactive”; for `C[C@@H]1CN([C@H](C)CO)C(=O)c2cc(NS(=O)(=O)c3cccs3)ccc2O[C@@H](C)CCCCO[C@@H]1CN(C)S(=O)(=O)c1cccs1`, “inactive”. For `CN(C)Cc1c(O)ccc2occ(C(O)c3ccccc3)c12` (configuration not stated) the value was “inactive”; for `Cc1cc(C)cc(Oc2c(C(F)(F)F)oc3cc(OCC(=O)O)ccc3c2=O)c1`, “active”; for `COC(=O)C(CC#Cc1ccc2c(c1)[C@]1(C(=O)N2)[C@H](c2ccc(O)cc2)N2[C@H](c3ccccc3)[C@H](c3ccccc3)OC(=O)[C@H]2[C@@H]1C(=O)NC[C@H](O)c1ccccc1)C(=O)OC`, “inactive”. The same measure for `C[C@H]1CCCCO[C@@H](CN(C)Cc2ccc(C(=O)O)cc2)[C@@H](C)CN([C@@H](C)CO)C(=O)c2cc(NS(C)(=O)=O)ccc2O1`: “inactive”; for `Cc1noc(C)c1S(=O)(=O)Nc1ccc2c(c1)CC(=O)N([C@H](C)CO)C[C@@H](C)[C@@H](CN(C)C)O2`: “inactive”; for `CCOC(=O)c1nnn(-c2nonc2-n2cccc2)c1CN1CCOCC1`: “inactive”. Take `C[C@H]1CN([C@@H](C)CO)C(=O)c2cc(NC(=O)NC3CCCCC3)ccc2O[C@@H]1CN(C)S(=O)(=O)c1cccs1`: the call was inactive. Turning to `COc1ccc(S(=O)(=O)N(C)C[C@@H]2Oc3ccc(NC(=O)Cc4cn(C)c5ccccc45)cc3C(=O)N([C@H](C)CO)C[C@H]2C)cc1`, the compound was called inactive. For `C[C@H]1CN([C@@H](C)CO)C(=O)c2cc(NC(=O)Nc3cccc4ccccc34)ccc2O[C@@H]1CN(C)C`, the compound was classed as inactive. The same measure for `COC(=O)c1c(CC[C@@H](CO)NC(=O)Nc2ncn[nH]2)oc(C(=O)Cc2ccccc2)c1C(=O)OC`: “inactive”. For the compound `C[C@@H]1CN([C@H](C)CO)C(=O)Cc2cc(NC(=O)Cc3cn(C)c4ccccc34)ccc2O[C@@H]1CN(C)Cc1ccc(C(F)(F)F)cc1`, the call was inactive. For `CCOC(=O)Cc1csc(NC(=O)c2sc3cccc(F)c3c2Cl)n1` the value was “inactive”; for `C[C@H](CO)N1C[C@H](C)[C@@H](CN(C)S(=O)(=O)c2cn(C)cn2)Oc2ccc(NS(=O)(=O)c3cn(C)cn3)cc2C1=O`, “inactive”; for `Cc1ccc(C)c(NC(=O)CCC(=O)O)c1`, “inactive”. Turning to `C[C@@H]1CN([C@H](C)CO)C(=O)c2cccc(NS(C)(=O)=O)c2O[C@@H]1CN(C)S(=O)(=O)c1cccs1`, the call was inactive. For `C[C@@H]1CCCCO[C@@H](CN(C)C(=O)c2ccccc2)[C@H](C)CN([C@@H](C)CO)C(=O)c2cc(NS(C)(=O)=O)ccc2O1` the value was “inactive”; for `Cc1cc(C(=O)Nc2cccc3c2O[C@H](CN(C)C(=O)Nc2ccccc2)[C@@H](C)CN([C@H](C)CO)C3=O)n(C)n1`, “inactive”. Regarding `Cc1noc(C)c1S(=O)(=O)Nc1ccc2c(c1)C(=O)N([C@H](C)CO)C[C@H](C)[C@@H](CN(C)C(=O)CCC(F)(F)F)OCCCC[C@H](C)O2`, the call was inactive. For `O=C(N1CCCCC1)[C@@]1(CCS(=O)(=O)c2ccccc2)N=C(c2ccc(OCCCO)cc2)O[C@H]1c1ccccc1` the value was “inactive”; for `COc1ccc(C#Cc2ccc3c(c2)[C@]2(C(=O)N3)[C@H](C(=O)N3CCCCCCC3)[C@H]3C(=O)O[C@H](c4ccccc4)[C@H](c4ccccc4)N3[C@@H]2c2ccc(O)cc2)cc1`, “inactive”; for `OC(COc1ccc2ccccc2c1)Cn1cncn1` (configuration not stated), “inactive”. For `Cc1noc(C)c1NC(=O)N(C)C[C@@H]1OCCCC[C@H](C)Oc2ccc(NC(=O)CCC(F)(F)F)cc2C(=O)N([C@@H](C)CO)C[C@@H]1C` the value was “inactive”; for `O=C1O[C@@H](c2ccccc2)[C@@H](c2ccccc2)N2[C@@H](c3ccccc3OCCO)[C@]3(C(=O)Nc4ccccc43)[C@@H](C(=O)N3CCCCCCC3)[C@H]12`, “inactive”; for `C[C@@H]1CCCCO[C@@H](CN(C)S(=O)(=O)c2ccccc2)[C@@H](C)CN([C@@H](C)CO)C(=O)c2cc(NS(=O)(=O)c3cn(C)cn3)ccc2O1`, “inactive”. The same measure for `C[C@@H]1CCCCO[C@H](CN(C)Cc2ccncc2)[C@H](C)CN([C@H](C)CO)C(=O)c2cc(NC(=O)Nc3ccccc3)ccc2O1`: “inactive”; for `C[C@H](CO)N1C[C@H](C)[C@H](CN(C)Cc2ccc(C(F)(F)F)cc2)Oc2ccc(NS(C)(=O)=O)cc2C1=O`: “inactive”; for `CNC[C@H]1Oc2ccc(N(C)C)cc2CC(=O)N([C@@H](C)CO)C[C@@H]1C`: “inactive”. As to `CNC[C@@H]1Oc2c(NC(=O)C3CCOCC3)cccc2C(=O)N([C@@H](C)CO)C[C@H]1C`, the compound was called inactive.

With `CC(C)NC(=O)N(C)C[C@@H]1OCCCC[C@@H](C)Oc2ccc(NC(=O)Nc3ccccc3)cc2C(=O)N([C@H](C)CO)C[C@@H]1C`, the compound was classed as inactive. For `C[C@@H]1CCCCO[C@@H](CN(C)Cc2ccncc2)[C@H](C)CN([C@@H](C)CO)C(=O)c2cc(NS(=O)(=O)c3ccccc3)ccc2O1` the value was “inactive”. For `COc1ccc(S(=O)(=O)N(C)C[C@@H]2Oc3ccc(NS(=O)(=O)c4ccc(Cl)cc4)cc3C(=O)N([C@H](C)CO)C[C@H]2C)cc1` the value was “inactive”. Turning to `C[C@@H]1CN([C@H](C)CO)C(=O)Cc2cc(NC(=O)C3CC3)ccc2O[C@H]1CN(C)Cc1ccc2c(c1)OCO2`, the call was inactive. For `COc1cc(C)c(C(=O)Oc2cc(C)c(C(=O)Oc3cc(C)c(C(=O)NC(C)C(=O)O)c(O)c3)c(O[C@@H]3O[C@H](CO)[C@@H](O)[C@H](O)[C@H]3OC(C)=O)c2)c(OC)c1` (some centres not stated) the value was “inactive”. Turning to `C[C@H](CO)N1C[C@H](C)[C@@H](CN(C)CC2CC2)Oc2ccc(NC(=O)Nc3ccccc3)cc2CC1=O`, the compound was called inactive. The same measure for `Cc1cc(C)c(NC(=O)CCCC(=O)O)c(C)c1`: “inactive”; for `C[C@@H]1CN([C@H](C)CO)C(=O)Cc2cc(NC(=O)CCN3CCOCC3)ccc2O[C@H]1CN(C)Cc1ccncc1`: “inactive”. For `CCCN(C)C[C@@H]1Oc2ncc(C#Cc3ccccc3)cc2C(=O)N([C@H](C)CO)C[C@@H]1C` the value was “inactive”; for `O=C1O[C@@H](c2ccccc2)[C@@H](c2ccccc2)N2[C@@H](c3ccc(OCCO)cc3)[C@]3(C(=O)Nc4ccc(C#CCCO)cc43)[C@@H](C(=O)O)[C@H]12`, “inactive”; for `CC(C)NC(=O)Nc1ccc2c(c1)CC(=O)N([C@@H](C)CO)C[C@@H](C)[C@H](CN(C)Cc1ccc(C(F)(F)F)cc1)O2`, “inactive”. The same measure for `COc1ccc(S(=O)(=O)Nc2cccc3c2O[C@@H](CN(C)S(=O)(=O)c2ccc(F)cc2)[C@H](C)CN([C@H](C)CO)C3=O)cc1`: “inactive”. On to `COc1ccc(C)cc1S(=O)(=O)N(C)CC(=O)Nc1ccccc1SC`, for which the compound was called inactive. For `CC(C)NC(=O)N(C)C[C@H]1Oc2ccc(NS(=O)(=O)c3cn(C)cn3)cc2CC(=O)N([C@@H](C)CO)C[C@H]1C` the value was “inactive”.
